Hit rate of the full screen: of about 2,200 compounds, about 15 (0.7%) were called active.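 Rule for the calls: active = fitted half-maximal concentration for loss of luminescence signal no more than a set limit of log units above the top tested concentration; inconclusive = flat fit with 30 to 70% signal loss, or invalid fit; inactive = half-maximal concentration above that set limit.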 The sample as a whole holds a higher share of actives than the screen did.
Assay: inhibitors of ADP-Glo detection reagents, dose response, artefact control for GSK3beta inhibitor project, biochemical, luminescence, cell-free, homogeneous (AID 434947)
Conditions: 5 uM ADP

EC50, inactive:
COCCN(CC(=O)NCc1ccc(F)cc1)C(=O)CCC(=O)Nc1ccccn1 > 30 µM
O=C(Nc1ccccc1)Nc1ccncc1 > 30 µM
CSc1nc(NCCCN(C)C)c2c3c(sc2n1)CN(C)CC3 > 30 µM
CCN1CCc2c(sc(NC(=O)Cc3ccccc3)c2C(N)=O)C1 > 30 µM
COc1cccc(C(=O)CSc2nccn2C)c1 > 30 µM
CCn1c(SCC(=O)Nc2nccs2)nnc1C1CC1 > 30 µM
Cc1nn(-c2ccccc2)c2c1cc1c(=O)n(C)c(=O)nc-1n2-c1ccccc1F > 30 µM
CC1(C)CC(=O)C=C(Nc2ccc(F)cc2)C1 > 30 µM
CCCCn1nc(NC(=O)CCC)c2cc3cc(OC)ccc3nc21 > 30 µM
Cc1ccc2sc(N3CCN(CCNC(=O)c4ccco4)CC3)nc2c1C > 30 µM
Cc1ccc(NC(=O)CSCc2ccc(F)cc2)cc1 > 30 µM
Cc1ccc(-c2cc(C(=O)NCCc3ccccn3)c3ccccc3n2)c(C)c1 > 30 µM
O=C(/C=C/c1ccc2ccccc2c1)c1ccoc1 > 30 µM
CCOc1ccc(/C=N/Nc2ccccn2)cc1OC > 30 µM
COc1ccc(C(=O)c2sc(Nc3ccccc3)nc2C)cc1 > 30 µM
O=C(O)c1ccccc1N/N=C\c1ccnc2ccccc12 > 30 µM
CCOC(=O)/C(C#N)=C/c1cn(CCC(=O)O)nc1-c1ccccc1 > 30 µM
COc1cccc(C(=O)NCC(=O)N/N=C(C)\C=C\c2ccccc2)c1 > 30 µM
CNc1nc(N)c([N+](=O)[O-])c(NCC2CCCO2)n1 (stereo unspecified) > 30 µM
Cc1ccc(-c2nn(-c3ccccc3)cc2/C=N/NS(=O)(=O)c2ccccc2)cc1 > 30 µM
N/C(Cc1nc2ccccc2s1)=N\O > 30 µM
Cn1c(=O)c2[nH]c(CCCC(=O)O)nc2n(Cc2ccccc2)c1=S > 30 µM
OCCNc1nc(-c2cccnc2)nc2ccccc12 > 30 µM
Cc1cc(C(=O)OCCN2C(=O)c3ccccc3C2=O)c2ccccc2n1 > 30 µM
COc1cccc(C(=O)Nc2nc3ccccc3s2)c1 > 30 µM
O=C1CC(c2ccc(O)c(O)c2)Oc2cc(O)cc(O)c21 (stereo unspecified) > 30 µM
CC(C)CCNc1nc(N)c([N+](=O)[O-])c(NC2CCCCC2)n1 > 30 µM
CC(C)OCCCN1CN(S(=O)(=O)c2cccc(Cl)c2)c2nc3ccccc3nc21 > 30 µM
N#Cc1c(N)n(-c2cccc(O)c2)c2nc3ccccc3nc12 > 30 µM
CCNC(=S)Nc1ccc2cn[nH]c2c1 > 30 µM
COc1cc(SC)ccc1C(=O)OCC(=O)NCCNC(=O)COC(=O)c1ccc(SC)cc1OC > 30 µM
COc1ccc(NC(=O)c2sc(SC)nc2N)cc1 > 30 µM
Cc1nn(-c2ccccn2)c2c1C(c1ccsc1)C1=C(CCCC1=O)N2 (stereo unspecified) > 30 µM
CC(C)c1ccc(NC2=CC(=O)CC(C)(C)C2)cc1 > 30 µM
NC(=O)c1ccc(Oc2ccc(Cl)c3ccccc23)c([N+](=O)[O-])c1 > 30 µM
COC(=O)c1nnn(-c2nonc2N)c1CSc1ccc(Cl)cc1 > 30 µM
CS(=O)(=O)N(Cc1ccccc1)c1ccc(C(=O)Nc2ccccc2Sc2ccccc2)cc1 > 30 µM
O=C(Nc1ccnn1C1CCN(Cc2cccc(OCCO)c2)CC1)C1CCCC1 > 30 µM
Cc1ccccc1-c1nc(CN2CCC(C(=O)N3CCN(c4ccccn4)CC3)CC2)c(C)o1 > 30 µM
COc1ccc(-c2cc(C(=O)N3CCN(C(=O)c4ccco4)CC3)[nH]n2)cc1 > 30 µM
COc1cccc(N=Nc2c(N)[nH][nH]c2=O)c1 > 30 µM
COC(=O)C1=C(C)N(Cc2ccccc2)C(=NCc2ccc(OC)cc2)N[C@H]1c1cccc(F)c1 > 30 µM
O=C(NCC(c1ccco1)N1CCc2ccccc21)c1c(F)cccc1F (stereo unspecified) > 30 µM
CCCNC(=O)c1ccc(Cl)cc1Cl > 30 µM
CC(C)CCSc1nnc(N)s1 > 30 µM
COc1ccc(C(=O)c2sc(Nc3ccccc3)nc2N)cc1 > 30 µM
COc1ccc(OC)c(C(O)c2coc3ccc(O)c(CN(C)C)c23)c1 (stereo unspecified) > 30 µM
O=C(CN(Cc1cccs1)C(=O)CCC(=O)Nc1ccccn1)NCc1ccccc1 > 30 µM
CCCn1nc(NC(=O)C(C)C)c2cc3cc(OC)ccc3nc21 > 30 µM
N#CCCn1cc(/C=N/O)c(-c2cccc([N+](=O)[O-])c2)n1 > 30 µM
COc1ccc(N(C(=O)c2ccncc2)S(=O)(=O)c2cccc([N+](=O)[O-])c2)cc1 > 30 µM
CCSc1ccc2nnc(-c3cccs3)n2n1 > 30 µM
COc1ccccc1Nc1nc(N(C)c2ccccc2)nc(N)c1[N+](=O)[O-] > 30 µM
CCCCc1cc(=O)oc2cc(C)cc(OC(C)C(=O)O)c12 (stereo unspecified) > 30 µM
COC(CNC(=O)CCc1c(C)nc2c(c(C)nn2-c2ccc(C)cc2)c1C)OC > 30 µM
CCCCC(CC)C(=O)Nc1ncc([N+](=O)[O-])s1 (stereo unspecified) > 30 µM
CCc1ccc(CNC(=O)C2CCC(=O)N(CCc3ccc(Cl)cc3)C2)nc1 (stereo unspecified) > 30 µM
COc1cccc2cc(C(=O)OC(C)C(=O)c3ccc(C)cc3)c(=O)oc12 (stereo unspecified) > 30 µM
COc1ccc2nc(Cl)cc(Cl)c2c1 > 30 µM
CC1=C(C(=O)Nc2ccccc2F)C(c2cccs2)C2=C(CCCC2=O)N1 (stereo unspecified) > 30 µM
CC(C(=O)NCc1ccccc1)n1cc([N+](=O)[O-])cn1 (stereo unspecified) > 30 µM
Cc1ccccc1-c1nnc(SCc2ccc(F)cc2)o1 > 30 µM
CCCc1cc(O)c2c(C)cc(=O)oc2c1 > 30 µM
CCOC(=O)COC(=O)c1ccc(O)cc1 > 30 µM
COc1ccc(Nc2ccccc2C(=O)O)cc1 > 30 µM
COc1cccc(C(N)=O)c1 > 30 µM
CCCn1c(SCC(=O)Nc2ccc(Cl)cn2)nnc1C1CC1 > 30 µM
Nc1nc(NCCCN2CCOCC2)nc(Nc2ccc(Cl)cc2)c1[N+](=O)[O-] > 30 µM
CC(C)N1CCc2c(sc(NC(=O)CCS(=O)(=O)c3ccccc3)c2C(N)=O)C1 > 30 µM
CSc1nc2c(c(=O)[nH]1)C(c1ccccc1)C1=C(CC(C)(C)CC1=O)N2 (stereo unspecified) > 30 µM
O=c1c2[nH]c3ccccc3c2ncn1C1CCCCC1 > 30 µM
Cc1ccc(-c2nc(Nc3cccc(O)c3)c3ccccc3n2)cc1 > 30 µM
COc1ccc2nc(C)cc(N3CCOCC3)c2c1 > 30 µM
CCCc1cc(=O)[nH]c(SCCOc2ccc(OCC)cc2)n1 > 30 µM
CSc1nc(C)cc(-n2ccc(=O)[nH]c2=O)n1 > 30 µM
COc1cc(C(c2nnnn2C(C)(C)C)N2CCN(c3nc4ccccc4s3)CC2)ccc1O (stereo unspecified) > 30 µM
NS(=O)(=O)c1cc(C(=O)N=Nc2c(O)[nH]c3ccccc23)ccc1Cl > 30 µM
COc1ccc(-c2cc(C(F)(F)F)nc(SCCC(=O)N3CCOCC3)n2)cc1 > 30 µM
NC1=NC(=Nc2ccccc2)c2ccccc21 > 30 µM
COc1ccc(/C=C2/Sc3ccc(C(=O)NCCN4CCCCCC4)cc3NC2=O)cc1 > 30 µM
Cc1[nH]nc2c1C(c1ccc(N(C)C)cc1)C1=C(CC(C)(C)CC1=O)N2 (stereo unspecified) > 30 µM
CC(=O)C(Sc1ccc2nnc(-c3ccc(F)cc3)n2n1)C(C)=O > 30 µM
O=C(CCSc1nnc(-c2ccncc2)o1)Nc1ccc(F)cc1 > 30 µM
COc1cccc(C2C3=C(CCCC3=O)Nc3[nH]n(-c4ccccc4)c(=O)c32)c1 (stereo unspecified) > 30 µM
O=c1c(O[C@@H]2O[C@H](CO)[C@@H](O)[C@H](O)[C@H]2O)c(-c2ccc(O)c(O)c2)oc2cc(O)cc(O)c12 > 30 µM
CC(C(=O)NCc1ccco1)n1cc([N+](=O)[O-])cn1 (stereo unspecified) > 30 µM
COC(=O)c1cn(NC(=O)c2cccnc2)c(=O)c2ccccc12 > 30 µM
CN(Cc1c(C(=O)N/N=C/c2cccc(F)c2)nnn1-c1nonc1N)c1ccccc1 > 30 µM
COCc1c(C(=O)Nc2ccc(Cl)cc2F)oc2ccccc12 > 30 µM
Cc1csc(SCC(=O)Nc2ccc(Cl)cn2)n1 > 30 µM
CCOc1cc(C2c3c(n[nH]c3C)C(=O)N2c2ccc(Br)cc2)ccc1O (stereo unspecified) > 30 µM
CCOC(=O)c1cnc2c(OC)cccc2c1N1CCN(c2ccc(OC)cc2)CC1 > 30 µM
Cn1c(=S)n(CCC(=O)O)c2ccccc21 > 30 µM

EC50, active:
Cc1ccc(C(=O)O/N=C(\N)c2ccccn2)c(Cl)c1 26.6 µM
O=c1c2ccccc2cnn1-c1nc2ccccc2[nH]1 25.9 µM
COc1ccc(C(=O)O/N=C(\N)c2ccccn2)cc1 15.5 µM

— PubChem BioAssay AID434947 (Broad Institute, 2010)
